# esBAF inh: Bmi1 luciferase reporter increase in mESCs, primary screen, esBAF inhibitor project, mouse ES cells, Bmi1 luciferase knock-in, single point. 24 h; 100% = twice the neutral-well signal. reporter increase, % at 12.5 µM. 2% of 350,000 active. AID 602393, 2012; in the data active = activation above about 40%; inconclusive = no clear call, values can overlap the other calls;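 note: 0% = median of the plate's neutral control wells and 100% = double that signal; a rise in the Bmi1 reporter signal indicates esBAF inhibition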
# Jurkat NFkB inh: inhibitors of induced NF-kB luciferase reporter, primary screen, TCR NF-kB activation inhibitor project, cell-based, luminescence, uHTS; Jurkat, PMA/ionomycin-induced NF-kB luciferase reporter; inhibition, % at 4 µM; 0.53% of 330,000 active; AID 435003, 2010; in the data active = inhibition above about 50%
# 697 NFkB inh: inhibitors of PMA/ionomycin-induced NF-kB reporter, 697 cells, primary screen, B-cell NF-kB inhibitor project, cell-based, luminescence, uHTS. 697 B-cell NF-kB luciferase reporter, 16 h. inhibition, % at 4 µM. 0.33% of 330,000 active; in the data active = inhibition above about 35%
# Gli-Sufu block: Gli-Sufu pathway antagonists, primary screen, luciferase luminescence, Sufu-KO-LIGHT cells, uHTS; Sufu-KO-LIGHT fibroblasts, Gli luciferase reporter luminescence; inhibition, % at 5 µM; 0.74% of 340,000 active;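 active = inhibition above about 55%, limit read from the data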;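 note: 0% = DMSO-treated cells and 100% = wells with medium but no cells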
# SMARCA2 activ: SMARCA2 (BRM) function activators, primary screen, cell-based, luminescence, high throughput; activation, % at 9.1 µM; MG213 cells, MMTV-luciferase reporter, dexamethasone, overnight; 1% of 370,000 active; AID 652017, 2013; in the data active = activation above about 7.8%;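 note: 0% = vehicle wells and 100% = reference activator wells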
# SMARCA2 conf: SMARCA2 (BRM) function activators, confirmation, cell-based, luminescence, triplicate. activation, % at 9.1 µM. 30% of 3,500 active. MG213 cells, MMTV-luciferase with dexamethasone, overnight; MG213 cells expressing E1A, Rb sequestered; DMSO wells 0%, reference activator 100%. shares compounds with SMARCA2 activ. AID 652260, 2013;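 active = activation above its plate's cutoff, the mean activation of tested wells plus 3 SD, cut at about 7.9% in these data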
# VP16 Luc act: GAL4-VP16 luciferase reporter activation, counter-screen for SMARCA2 (BRM) activator project, cell-based, pG5luc, luminescence, high throughput | activation, % at 9.1 µM | 41% of 3,500 active | HEK293 GAL4-VP16 pG5luc reporter; scaled: DMSO wells 0%, SAHA wells 100% | shares compounds with SMARCA2 activ;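 active = activation above the solvent-only control well mean plus 3 SD, averaged across control plates, cut at about 5.2% in these data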
# * marks the source's active call; other numbers are inactive results; ? = inconclusive; / = not tested or not shown. The list is not random: actives were taken first. Their share in the collection is about 3.3%.
SMILES,esBAF inh,Jurkat NFkB inh,697 NFkB inh,Gli-Sufu block,SMARCA2 activ,SMARCA2 conf,VP16 Luc act
CCOC(=O)c1ccc2ncc(C(=O)OCC)c(NCc3ccco3)c2c1,28.6,-14.4,-23.8,-2.3,13.3*,0.4,3.5
CCOC1=C2[C@@H](CN(S(=O)(=O)c3ccc(C)cc3)[C@H]2c2cccc3ccccc23)[C@H]2C(=O)N(C3CCCCC3)C(=O)[C@H]2C1,-1.1,/,/,/,10.1*,-1.6,-0.9
CCCN(CCC)C(=O)C1CCCN(S(=O)(=O)c2ccc3c(c2)oc(=O)n3C)C1 (configuration not stated),-3.2,4.3,2.0,6.7,10.3*,1.8,0.2
COCC1CCN(C(=O)C2CCC(=O)N(Cc3ccc(Cl)cc3)C2)CC1 (configuration not stated),1.5,-9.0,-10.3,-2.2,8.3*,-1.2,-0.1
COc1ccc(S(=O)(=O)N(C)C[C@@H]2OCCCC[C@@H](C)Oc3ccc(NS(=O)(=O)c4ccc(C)cc4)cc3C(=O)N([C@@H](C)CO)C[C@H]2C)cc1,12.0,/,/,/,/,/,/
N/C(=N\OC(=O)c1cccs1)c1cccc([N+](=O)[O-])c1,74.9*,-60.2,-51.9,28.4,10.6*,2.2,6.5*
COc1cc2c[n+](C)c3c4ccccc4ccc3c2cc1OC,25.4,/,/,-8.8,11.1*,42.4*,1.1
Cc1cccc(C(=O)N[C@H](C(=O)Nc2ncc(C)s2)C(C)C)c1,/,5.0,-30.1,-92.7,26.9*,25.9*,0.3
O=C(/C=C/c1ccccc1Cl)Nc1cccnc1,8.9,-121.4,11.7,-22.5,9.0*,8.3*,7.5*
COc1ccc(S(=O)(=O)Nc2ccc3c(c2)C(=O)N([C@@H](C)CO)C[C@@H](C)[C@H](CN(C)S(=O)(=O)c2cn(C)cn2)OCCCC[C@@H](C)O3)cc1,-1.7,/,/,/,/,/,/
CC1(c2nnc(-c3cccc(Cl)c3)o2)CC(c2ccc(Cl)cc2)=NO1 (configuration not stated),2.1,-1.9,10.0,21.1,0.1,/,/
COc1ccccc1NC(=O)Cn1nnc(-c2ccccc2NS(=O)(=O)c2ccccc2)n1,/,-3.0,-27.3,23.4,-2.0,/,/
CCOc1ccc(NC(=O)C(c2ccccn2)N(C(=O)CCl)c2ccc(OC)cc2)cc1 (configuration not stated),/,-31.2,-77.8,-4.9,9.7*,7.7,4.4
O=C(C[C@H]1CC[C@@H]2[C@H](COC[C@H](O)CN2S(=O)(=O)c2ccc(Cl)cc2)O1)N[C@H]1CCN(Cc2ccccc2)C1,-4.0,/,/,/,/,/,/
C[C@@H]1CN([C@H](C)CO)S(=O)(=O)c2ccc(-c3ccccc3)cc2O[C@@H]1CN(C)C(=O)c1ccccc1F,9.5,/,/,/,/,/,/
CC1C/C(=C/c2cccn2C)C(=O)/C(=C/c2cccn2C)C1 (configuration not stated),1.1,15.3,-5.1,2.0,4.6,/,/
C[C@@H]1CN([C@@H](C)CO)C(=O)Cc2cc(NC(=O)CCN3CCOCC3)ccc2O[C@@H]1CN(C)C,0.8,/,/,/,/,/,/
N=c1c2ccccc2nc2n1CCCCCCC2,-6.7,/,/,/,9.0*,3.3,1.7
COc1ccc(CCNC(=O)Cn2c(=O)n(-c3ccc(F)cc3F)c(=O)c3sccc32)cc1OC,-2.6,-2.9,23.1,-6.0,-4.1,/,/
CN1CCN(C(=O)C[C@H]2CC[C@@H]3[C@H](COC[C@@H](O)CN3C(=O)Nc3ccc(F)cc3)O2)CC1,-0.4,/,/,/,/,/,/
O=C(N/N=C/C(Br)=C/c1ccccc1)c1ccccc1F,51.2*,-30.0,-124.2,1.7,12.9*,11.2*,12.0*
CCOC(=O)C(CCC(C)=O)C(=O)c1ccccc1 (configuration not stated),-3.2,-8.1,-8.1,-2.7,-0.3,/,/
Cc1noc(C)c1NC(=O)Nc1ccc2c(c1)C(=O)N([C@@H](C)CO)C[C@H](C)[C@@H](CN(C)C)OCCCC[C@@H](C)O2,-1.1,/,/,/,/,/,/
CCC(=O)N1C[C@H](C)[C@H](OC)CN(C)C(=O)c2cc(NC(=O)Nc3cccc(F)c3)ccc2OC[C@H]1C,3.5,/,/,/,/,/,/
